# Reference: PubChem BioAssay (Tox21)
# Results filed as inconclusive are left out. Entries that show only a call come without a potency. A number with no mark means an inactive call. Active and inactive are the calls of the source. Calls follow the shape of the dose curve; as a rule, active = well fitted curve in the direction sought with a large enough effect in the repeat runs; inconclusive = weak or mixed curves; inactive = no such curve, though single readings can be large; an effect the other way counts as inactive or inconclusive.
# What was measured:
# [1] = target: Cytochrome P450 2C19 (Homo sapiens) (UniProt P33261); assay: Cytochrome P450 Family 2 Subfamily C Member 19 (CYP2C19) small molecule antagonists: luciferase reporter qHTS assay (AID 1671197); also: nearly all actives have a fitted effect of over 65% in size; also: potency is read from the fitted curve at half-maximal effect; as to activity change, negative = inhibition: series mostly up to about 120 µM
# How it was run: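 Relative luminescence units recorded 20 min after the detection reagent stopped a 1 h, 37C CYP2C19 reaction on proluciferin substrate, which was started by NADPH regeneration following 10 min room-temperature compound preincubation; ketoconazole positive control.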
# [2] = target: Cytochrome P450 2C9 (Homo sapiens) (UniProt P11712); assay: Cytochrome P450 Family 2 Subfamily C Member 9 (CYP2C9) small molecule antagonists: luciferase reporter qHTS assay (AID 1671198); also: nearly all actives have a fitted effect of over 50% in size; also: potency is read from the fitted curve at half-maximal effect; as to activity change, negative = inhibition: series mostly up to about 120 µM
# How it was run: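 Enzyme-substrate mix preincubated with compound 10 min at room temperature; reaction started with NADPH regeneration solution, 1 h 37C. Luminescent luciferin product read after 20 min detection reagent.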
# [3] = target: Cytochrome P450 1A2 (Homo sapiens) (UniProt P05177); assay: Cytochrome P450 Family 1 Subfamily A Member 2 (CYP1A2) small molecule antagonists: luciferase reporter qHTS assay (AID 1671199); also: nearly all actives have a fitted effect of over 50% in size; also: potency is read from the fitted curve at half-maximal effect; as to activity change, negative = inhibition: series mostly up to about 120 µM
# How it was run: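 Compounds were incubated with CYP1A2 and a luminogenic proluciferin substrate for 10 min at room temperature before the reaction was started with NADPH regeneration solution. After 1 h, detection reagent was added and light output, proportional to CYP activity, was recorded.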
# [4] = target: Voltage-gated inwardly rectifying potassium channel KCNH2 (Homo sapiens) (UniProt Q12809); assay: Human Ether-a-go-go-Related Gene (hERG) channel small molecule antagonists: fluorescence cell-based qHTS assay (AID 1671200); also: series mostly up to about 77 µM; nearly all actives have a fitted effect of over 50% in size
# How it was run: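 Thallium flux as potassium surrogate: FluxOR II dye loaded 1 h at room temperature into hERG-expressing U2OS cells, then stimulus buffer added after 10 min. Kinetic 480 nm excitation/540 nm emission read, 2 min.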
# [5] = target: Cytochrome P450 3A4 (Homo sapiens) (UniProt P08684); assay: Cytochrome P450 Family 3 Subfamily A Member 4 (CYP3A4) small molecule antagonists: luciferase reporter qHTS assay (AID 1671201); also: nearly all actives have a fitted effect of over 50% in size; also: potency is read from the fitted curve at half-maximal effect; as to activity change, negative = inhibition: series mostly up to about 120 µM
# How it was run: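 Recombinant human CYP3A4 converts a proluciferin substrate to luciferin over 1 h at room temperature after NADPH regeneration solution is added (compound preincubated 10 min); detection reagent stops reaction, luminescence read 20 min later as relative units.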
# Sequence of Cytochrome P450 2C19 (Homo sapiens) (P33261 whole entry, looked up): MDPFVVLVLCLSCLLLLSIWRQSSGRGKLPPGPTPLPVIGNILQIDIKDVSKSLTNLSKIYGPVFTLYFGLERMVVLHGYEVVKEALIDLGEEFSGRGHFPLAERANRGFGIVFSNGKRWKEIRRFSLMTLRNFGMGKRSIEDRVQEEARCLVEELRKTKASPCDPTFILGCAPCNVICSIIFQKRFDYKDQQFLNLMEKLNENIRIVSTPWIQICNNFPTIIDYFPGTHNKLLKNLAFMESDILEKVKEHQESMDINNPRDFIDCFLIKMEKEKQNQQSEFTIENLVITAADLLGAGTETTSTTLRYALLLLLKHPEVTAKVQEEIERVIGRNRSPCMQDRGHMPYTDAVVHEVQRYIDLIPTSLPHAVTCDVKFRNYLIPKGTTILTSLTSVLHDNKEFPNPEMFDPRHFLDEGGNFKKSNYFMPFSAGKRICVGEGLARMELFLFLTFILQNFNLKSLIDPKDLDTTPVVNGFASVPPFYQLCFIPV
# Sequence of Cytochrome P450 2C9 (Homo sapiens) (P11712 whole entry, looked up): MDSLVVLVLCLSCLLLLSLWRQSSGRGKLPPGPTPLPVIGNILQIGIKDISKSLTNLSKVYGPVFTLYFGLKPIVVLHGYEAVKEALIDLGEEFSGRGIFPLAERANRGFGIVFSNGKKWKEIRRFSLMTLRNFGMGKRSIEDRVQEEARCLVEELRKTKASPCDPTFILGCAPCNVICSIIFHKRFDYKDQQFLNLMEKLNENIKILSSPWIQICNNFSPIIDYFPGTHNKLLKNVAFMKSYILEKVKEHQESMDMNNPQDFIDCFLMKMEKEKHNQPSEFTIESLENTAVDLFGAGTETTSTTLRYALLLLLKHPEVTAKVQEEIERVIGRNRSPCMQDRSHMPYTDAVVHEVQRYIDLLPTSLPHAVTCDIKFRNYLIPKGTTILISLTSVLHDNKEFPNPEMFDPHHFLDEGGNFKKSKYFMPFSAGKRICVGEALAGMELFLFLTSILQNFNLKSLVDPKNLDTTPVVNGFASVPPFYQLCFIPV
# Sequence of Cytochrome P450 1A2 (Homo sapiens) (P05177 whole entry, looked up): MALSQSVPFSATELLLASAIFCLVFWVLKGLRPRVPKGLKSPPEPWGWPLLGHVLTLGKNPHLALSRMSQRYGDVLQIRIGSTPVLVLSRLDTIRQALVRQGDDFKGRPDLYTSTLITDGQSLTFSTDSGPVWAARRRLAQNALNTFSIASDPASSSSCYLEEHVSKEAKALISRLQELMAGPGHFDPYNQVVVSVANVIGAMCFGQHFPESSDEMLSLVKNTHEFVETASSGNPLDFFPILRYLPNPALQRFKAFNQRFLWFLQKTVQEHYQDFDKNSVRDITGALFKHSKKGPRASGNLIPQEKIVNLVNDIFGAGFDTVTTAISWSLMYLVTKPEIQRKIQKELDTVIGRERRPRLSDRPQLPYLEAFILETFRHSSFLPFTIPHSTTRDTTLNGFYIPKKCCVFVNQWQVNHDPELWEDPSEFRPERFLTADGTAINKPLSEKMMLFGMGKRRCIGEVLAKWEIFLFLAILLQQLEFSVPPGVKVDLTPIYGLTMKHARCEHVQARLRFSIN
# Sequence of Cytochrome P450 3A4 (Homo sapiens) (P08684 whole entry, looked up): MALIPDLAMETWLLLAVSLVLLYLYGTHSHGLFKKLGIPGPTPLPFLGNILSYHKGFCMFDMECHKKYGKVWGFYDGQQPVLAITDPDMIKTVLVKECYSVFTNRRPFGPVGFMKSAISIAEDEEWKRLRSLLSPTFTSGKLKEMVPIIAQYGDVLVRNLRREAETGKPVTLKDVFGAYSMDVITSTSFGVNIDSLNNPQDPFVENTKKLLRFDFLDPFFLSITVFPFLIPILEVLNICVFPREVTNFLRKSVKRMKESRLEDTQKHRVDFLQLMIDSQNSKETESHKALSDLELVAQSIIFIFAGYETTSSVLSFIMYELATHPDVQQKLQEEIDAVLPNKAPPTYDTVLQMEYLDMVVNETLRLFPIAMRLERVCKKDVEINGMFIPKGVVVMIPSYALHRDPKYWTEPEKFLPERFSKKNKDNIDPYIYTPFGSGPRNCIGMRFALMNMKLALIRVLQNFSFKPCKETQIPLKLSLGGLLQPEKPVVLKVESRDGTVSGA
# Sequence of Voltage-gated inwardly rectifying potassium channel KCNH2 (Homo sapiens) (Q12809 whole entry, looked up): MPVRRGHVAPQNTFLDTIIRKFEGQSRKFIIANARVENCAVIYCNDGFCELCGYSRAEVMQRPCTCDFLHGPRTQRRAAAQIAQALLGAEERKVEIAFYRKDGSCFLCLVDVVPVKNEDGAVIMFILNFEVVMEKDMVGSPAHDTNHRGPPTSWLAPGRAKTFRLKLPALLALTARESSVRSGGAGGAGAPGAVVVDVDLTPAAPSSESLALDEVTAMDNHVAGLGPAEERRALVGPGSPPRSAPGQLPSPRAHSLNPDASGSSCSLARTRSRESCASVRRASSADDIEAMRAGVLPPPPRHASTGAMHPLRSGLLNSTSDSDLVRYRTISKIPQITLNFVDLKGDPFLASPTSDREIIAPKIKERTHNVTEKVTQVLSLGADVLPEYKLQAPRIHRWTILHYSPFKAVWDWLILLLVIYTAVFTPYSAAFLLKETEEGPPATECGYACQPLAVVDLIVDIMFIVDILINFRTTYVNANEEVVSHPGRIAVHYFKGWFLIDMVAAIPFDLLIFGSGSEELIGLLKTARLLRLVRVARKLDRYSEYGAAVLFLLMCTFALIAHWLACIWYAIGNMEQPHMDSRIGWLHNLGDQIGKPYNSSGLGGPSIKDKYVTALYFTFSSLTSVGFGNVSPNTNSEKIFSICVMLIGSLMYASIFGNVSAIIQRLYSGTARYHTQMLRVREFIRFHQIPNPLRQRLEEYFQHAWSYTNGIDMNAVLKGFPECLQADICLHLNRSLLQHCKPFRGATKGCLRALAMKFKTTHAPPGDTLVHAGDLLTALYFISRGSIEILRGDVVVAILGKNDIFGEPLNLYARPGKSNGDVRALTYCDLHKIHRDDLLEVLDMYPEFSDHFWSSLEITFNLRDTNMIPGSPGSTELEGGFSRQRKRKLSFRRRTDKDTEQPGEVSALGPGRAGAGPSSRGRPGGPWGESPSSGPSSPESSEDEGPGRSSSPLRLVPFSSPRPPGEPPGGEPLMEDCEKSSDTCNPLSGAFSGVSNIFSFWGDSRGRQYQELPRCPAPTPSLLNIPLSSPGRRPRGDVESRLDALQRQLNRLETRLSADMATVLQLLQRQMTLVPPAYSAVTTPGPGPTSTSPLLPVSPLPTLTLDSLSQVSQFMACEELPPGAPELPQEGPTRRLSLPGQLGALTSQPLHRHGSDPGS
smiles,measurement,setting,value
CCCCCc1ccco1,Potency,[1],32.8 µM (active)
same,Potency,[2],26 µM (active)
same,Potency,[3],36.8 µM (active)
same,Potency,[4],inactive
same,Potency,[5],23.2 µM (active)
CC(C)c1ccc(C(=O)N=C(N)N)cc1S(C)(=O)=O,Potency,[1],inactive
same,Potency,[2],inactive
same,Potency,[3],44.4 µM (active)
same,Potency,[4],inactive
same,Potency,[5],inactive
CCCCCCCCCCCC(=O)OCC(O)CO (stereo not given),Potency,[1],79.6 µM (active)
same,Potency,[2],39.9 µM (active)
same,Potency,[4],inactive
Cc1cccc2sc(N)nc12,Potency,[1],22.7 µM (active)
same,Potency,[2],inactive
same,Potency,[3],18.1 µM (active)
same,Potency,[4],inactive
same,Potency,[5],inactive
CCOC(=O)N1CCC(Nc2ccc(Cl)cc2N)CC1,Potency,[1],4.36 µM (active)
same,Potency,[2],8.71 µM (active)
same,Potency,[3],inactive
same,Potency,[4],inactive
same,Potency,[5],inactive
CC(C)Cc1ccc(CC(=O)O)cc1,Potency,[1],inactive
same,Potency,[3],inactive
same,Potency,[4],inactive
O=C(/C=C/c1ccc([N+](=O)[O-])cc1)c1ccccc1,Potency,[1],1.59 µM (active)
same,Potency,[2],11.3 µM (active)
same,Potency,[3],5.04 µM (active)
same,Potency,[4],inactive
same,Potency,[5],inactive
O=C(Oc1ccccc1)c1ccc2ccccc2c1O,Potency,[1],79.6 µM (active)
same,Potency,[3],5.64 µM (active)
Cc1cn([C@H]2C[C@H](F)[C@@H](CO)O2)c(=O)[nH]c1=O,Potency,[1],inactive
same,Potency,[2],inactive
same,Potency,[4],inactive
same,Potency,[5],inactive
C[C@H](CS)C(=O)N1CCC[C@H]1C(=O)O,Potency,[1],21.9 µM (active)
same,Potency,[3],inactive
same,Potency,[4],inactive
CC/C=C\C/C=C\C/C=C\CCCCCCCC(=O)OCC,Potency,[1],64.8 µM (active)
same,Potency,[4],inactive
same,Potency,[5],72.7 µM (active)
CCCCCCCC(=O)Oc1c(Br)cc(C#N)cc1Br,Potency,[1],35.5 µM (active)
same,Potency,[2],39.8 µM (active)
same,Potency,[3],12.6 µM (active)
same,Potency,[5],inactive
c1ccc2sc(SSc3nc4ccccc4s3)nc2c1,Potency,[1],4.77 µM (active)
same,Potency,[2],9.52 µM (active)
same,"activity change, negative = inhibition",[3],-16.1% [at 23.6 µM]
same,"activity change, negative = inhibition",[4],5.4% [at 15.8 µM]
C=C(C)c1ccccc1,Potency,[1],inactive
same,Potency,[2],inactive
same,Potency,[4],inactive
COC(CC(C)CCCC(C)(C)O)OC (stereo not given),Potency,[1],35.6 µM (active)
same,Potency,[4],inactive
same,Potency,[5],inactive
O=C(O)CN1C(=O)c2cccc3cccc(c23)C1=O,Potency,[4],inactive
COc1cc(OC)c2ccc(=O)oc2c1,Potency,[3],7.96 µM (active)
same,Potency,[4],inactive
same,Potency,[5],39.9 µM (active)
CCCCOCCOC(=O)c1cccnc1,Potency,[4],inactive
O=C1OC[C@H](Cc2cccc(O)c2)[C@H]1Cc1cccc(O)c1,Potency,[1],4.8 µM (active)
same,Potency,[2],13.5 µM (active)
same,Potency,[3],10.7 µM (active)
same,Potency,[4],inactive
CC(C)(C(=O)c1cccnc1)c1cccnc1,Potency,[1],inactive
same,Potency,[2],inactive
same,Potency,[3],inactive
same,Potency,[4],inactive
same,Potency,[5],0.389 µM (active)
COc1ccc(N)c([N+](=O)[O-])c1,Potency,[3],8.94 µM (active)
same,Potency,[4],inactive
COc1ccc(-c2cc(=S)ss2)cc1,Potency,[1],9.77 µM (active)
same,Potency,[3],0.911 µM (active)
same,Potency,[4],inactive
COc1cc(S(=O)(=O)Nc2ccccc2)c(OC)cc1N,Potency,[1],15.9 µM (active)
same,Potency,[2],35.6 µM (active)
same,Potency,[3],39.9 µM (active)
same,Potency,[4],inactive
same,Potency,[5],3.56 µM (active)
CC(O)Cn1cnc2c1c(=O)n(C)c(=O)n2C (stereo not given),Potency,[4],inactive
CCCCCCCC/C=C\CCCCCCCC(=O)OCCO,Potency,[1],52.9 µM (active)
same,Potency,[2],18.8 µM (active)
same,Potency,[4],inactive
same,Potency,[5],13.3 µM (active)
CC(C)COC(=O)c1ccc(O)cc1,Potency,[1],3.17 µM (active)
same,Potency,[2],25.2 µM (active)
same,Potency,[3],2.82 µM (active)
same,Potency,[4],inactive
COC(=O)c1sccc1S(N)(=O)=O,Potency,[1],79.6 µM (active)
same,Potency,[2],inactive
same,Potency,[3],inactive
same,Potency,[4],inactive
same,Potency,[5],inactive
O=P(O)(O)Oc1ccccc1,Potency,[1],inactive
same,Potency,[2],inactive
same,Potency,[3],inactive
same,Potency,[4],inactive
same,Potency,[5],inactive
CC12CC3CC(C)(C1)CC(N)(C3)C2,Potency,[1],inactive
same,Potency,[3],inactive
same,Potency,[4],inactive
CCCCCC,Potency,[4],inactive
O=NN(CCCl)C(=O)NCCCl,Potency,[4],inactive
CC(CN(CCN(CC(C)OCCO)CC(C)OCCO)CC(C)OCCO)OCCO (stereo not given),Potency,[1],86.1 µM (active)
same,Potency,[3],inactive
same,Potency,[4],inactive
O=C1CC[C@@H](C(=O)O)N1,Potency,[1],inactive
same,Potency,[2],inactive
same,Potency,[3],inactive
same,Potency,[4],inactive
same,Potency,[5],inactive
CC1=C2[C@@H]([C@H](C)CC[C@H]2/C=C(\C)C(=O)O)[C@H](O)C1,Potency,[1],inactive
same,Potency,[2],inactive
same,Potency,[3],inactive
same,Potency,[4],inactive
same,Potency,[5],inactive
CCNc1nc(N)nc(Cl)n1,Potency,[2],inactive
same,Potency,[3],31.7 µM (active)
same,Potency,[4],inactive
same,Potency,[5],inactive
COc1cc(NC(C)CCCN)c2ncccc2c1 (stereo not given),Potency,[4],inactive
Cc1ccc(Cl)cc1N,Potency,[1],36.2 µM (active)
same,Potency,[3],10.2 µM (active)
same,Potency,[4],inactive
CCCCC(CC)COS(=O)(=O)O (stereo not given),Potency,[1],inactive
same,Potency,[3],inactive
same,Potency,[4],inactive
same,Potency,[5],inactive
